Compound activity from PubChem.
An excerpt weighted towards active compounds, which were near 8.1% of everything screened.
KB-3-1 cytotox – KB-3-1 parental cell cytotoxicity; KB-3-1 viability, CellTiter-Glo ATP luminescence, 72 h; Potency, µM (top dose mostly 46.1 µM), usual class: cytotoxic; actives 1.4% (n = 400,000); AID 1347075; further: nearly all actives have a fitted effect of over 60% in size
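72 h, 37 °C compound treatment of KB-3-1 parental cells; CellTiter-Glo added, 10 min, luminescence read. Data corrected against DMSO-only plates and normalized before curve fitting.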
MCF10A rereplic – DNA re-replication induction in MCF 10a cells. actives 2.9% (n = 350,000). AID 624296. MCF 10A DNA re-replication, Hoechst nuclear intensity, 48 h. Potency, µM (series often up to 46.1 µM), usual class: activators; further: nearly all actives have a fitted effect of over 50% in size
ELG1 DNA repair – inhibitors of ELG1-dependent DNA repair in HEK293T cells. HEK293T ELG1-luciferase reporter, luminescence, 16 h; DNA damage induced by 5-fluorouridine. actives 2.3% (n = 330,000). Potency, µM (top dose mostly 46.1 µM), hits mostly inhibitors; further: nearly all actives have a fitted effect of over 55% in size
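HEK293T cells expressing luciferase-tagged ELG1 (2,000/well) received 5-Fluorouridine plus compound or DMSO for 16 hr at 37 °C. Luciferase was read by ONE-Glo luminescence after 30 min at room temperature.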
SW480 rereplic – DNA re-replication induction in SW480 cells; SW480 DNA re-replication, Hoechst DNA content imaging, 48 h; Potency, µM (series often up to 46.1 µM), hits mostly activators; actives 1.8% (n = 340,000); AID 624297; further: nearly all actives have a fitted effect of over 55% in size
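Compounds, transferred as 23 nL by pin tool, were incubated with cells for 48 hr; DNA content per nucleus was then quantified by Hoechst staining and fluorescence plate imaging.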
KB-V1 MDR tox – KB-V1 MDR subline cytotoxicity; KB-V1 MDR cells viability, CellTiter-Glo, 72 h; Potency, µM (doses to about 46.1 µM), most hits filed as cytotoxic; actives 3.4% (n = 400,000); AID 1347076; further: nearly all actives have a fitted effect of over 60% in size
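qHTS viability screen in drug-selected KB-V1 MDR cells: 72 h compound treatment at 37 degrees C, ATP luminescence end point.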
A number is an active result; n = inactive; u = inconclusive; x = no result shown; [ ] = remark or other dose. The call rests on the fitted dose curve; in most records, active means well fitted curve in the direction sought with a large enough effect; inconclusive means small, poorly fitted or top-dose-only effect, or another doubt; inactive means no such curve, though single readings can be large; an effect the other way counts as inactive or inconclusive.

SMILES | KB-3-1 cytotox | MCF10A rereplic | ELG1 DNA repair | SW480 rereplic | KB-V1 MDR tox
Fc1ccc(CNc2ncnc3c2cnn3-c2ccccc2)cc1 | n | n | x | n | n
c1ccc2sc(C3CCN(Cc4nnnn4Cc4ccc5c(c4)OCO5)CC3)nc2c1 | 23µM | u | u | n | 16µM
Cc1ccc(-n2ncc3c(SCc4cccc(C)c4)ncnc32)cc1 | n | n | u | n | n
COc1ccc(Br)cc1CN1C(=O)NC2(CCCCCC2)C1=O | n | n | n | n | n
CCN(CC)S(=O)(=O)c1ccc(C)c(NC(=S)N2CCN(c3ccccn3)CC2)c1 | n | n | 16.4µM | n | n
Cc1ccc(C(C)(C)c2ccc(C)cc2)cc1 | x | n | x | n | x
OCCNc1nc(-c2ccccc2)c2ccccc2n1 | n | u | n | u | n
CCCCCCSc1cccc(-c2nc3ccc(Cl)cn3c2NCCCC)c1 | n | n | x | n | u
CN(C)CCCN(C(=O)c1ccc(S(=O)(=O)N2CCc3ccccc3C2)cc1)c1nc2ccc(F)cc2s1 | u | 4.61µM | u | u | u
Cc1cc2nn(-c3ccccc3)nc2cc1NC(=O)COc1ccc(Cl)cc1 | n | x | x | x | n
COc1ccc(C(=O)c2cn[nH]c2-c2cc(Cl)ccc2O)cc1 | u | n | n | u | 18µM
COc1cc(/C=C(\C#N)C(=O)NC2CCCCC2C)ccc1OS(=O)(=O)c1ccc(C)cc1 (stereo not given) | u | 18.4µM | u | u | n
Cn1nnnc1Sc1ncnc2scc(-c3cccc(C(F)(F)F)c3)c12 | u | 3.3µM | u | u | u
O=C(c1cc(-c2ccncc2)nc2ccccc12)N1CCN(c2ncccn2)CC1 | n | n | 23µM | n | u
Cc1ccc(C)c(CSc2nnc(-c3cccs3)n2Cc2ccco2)c1 | n | 21µM | n | u | 18µM
CC(C)(C)NS(=O)(=O)c1ccc(CCC(=O)Nc2ccc3c(c2)OCCO3)cc1 | n | n | n | n | 16µM
COc1cc(NC(=O)SC2=NCCS2)cc(OC)c1 | n | n | n | n | n
CC(=O)NC(c1cccc(F)c1)c1nc(-c2ccc(N(C)C)cc2)cs1 (stereo not given) | n | x | x | x | n
N/C(=N\S(=O)(=O)c1cc(C(F)(F)F)cc(C(F)(F)F)c1)c1ccncc1 | n | n | n | n | n
CCCc1nc(Nc2nc3ccccc3o2)nc(C)c1C(=O)OCC | n | n | u | n | 3.66µM
CCn1c(=O)c(C(=O)NCc2ccc(Cl)cc2)c(O)c2ccccc21 | n | 0.58µM | n | n | n
CCOc1ccc(N(CC(=O)NC2CCCCC2)C(=O)CSc2nnc(COc3ccccc3)o2)cc1 | n | n | 18µM | n[9.22 µM] | n
C=CCN1C(=O)/C(=C2/Sc3ccccc3N2CC)SC1=S | n | u | n | u | n
Cc1ccccc1NC(=O)C1CCC(CNS(=O)(=O)c2ccc3c(c2)C(C)(C)C(=O)N3C)CC1 (stereo not given) | n | x | x | x | n
Cc1ccc(/C=C2\SC(=S)N(CCCC(=O)N3CCOCC3)C2=O)cc1 | u | u | 13µM | u | n
SMILES | KB-3-1 cytotox | MCF10A rereplic | ELG1 DNA repair | SW480 rereplic | KB-V1 MDR tox
COc1ccc(OC)c(/C=C/c2c([N+](=O)[O-])c(=O)n(C)c(=O)n2C)c1 | 21µM | n | u | n | n
COc1ccc(F)cc1C(=O)C1CCCN(Cc2cn(C)c3ccccc23)C1 (stereo not given) | n | 9.2µM | n | 14.6µM | n
Cn1c(=O)c2sccc2n2c(CCC(=O)NCc3ccccc3)nnc12 | n | x | x | x | n
O=C(/C=C/c1ccc(OC(F)F)cc1)Nc1cccc(S(=O)(=O)N2CCOCC2)c1 | u | u | 23µM | n | u
C[C@@H]1CN([C@H](C)CO)C(=O)CCCn2nncc2CO[C@H]1CN(C)Cc1cccc(C(=O)O)c1 | n | x | x | x | n
Cc1nn(C2CCS(=O)(=O)C2)c(Cl)c1/C=C/C(=O)OCC(=O)c1cc(C)n(-c2ccc(F)cc2)c1C (stereo not given) | n | n | 13µM | n | n
Cc1ccn(CCNC(=O)C2CCC(=O)N(Cc3ccc(Cl)cc3)C2)n1 (stereo not given) | n | n | n | n | n
